Molecules are shown by their SMILES.

The target in experiment [1] is T1, CDK9/cyclin T1 (Homo sapiens) (UniProt O60563+P50750). To be noted: at 1 µM.
Experiment [2] deals with T1, CDK9/cyclin T1 (Homo sapiens). The settings on record: at 10 µM.
The target of experiment [3] is T2, Serine/threonine-protein kinase Chk1 (Homo sapiens) (UniProt O14757).
T2 sequence (whole entry): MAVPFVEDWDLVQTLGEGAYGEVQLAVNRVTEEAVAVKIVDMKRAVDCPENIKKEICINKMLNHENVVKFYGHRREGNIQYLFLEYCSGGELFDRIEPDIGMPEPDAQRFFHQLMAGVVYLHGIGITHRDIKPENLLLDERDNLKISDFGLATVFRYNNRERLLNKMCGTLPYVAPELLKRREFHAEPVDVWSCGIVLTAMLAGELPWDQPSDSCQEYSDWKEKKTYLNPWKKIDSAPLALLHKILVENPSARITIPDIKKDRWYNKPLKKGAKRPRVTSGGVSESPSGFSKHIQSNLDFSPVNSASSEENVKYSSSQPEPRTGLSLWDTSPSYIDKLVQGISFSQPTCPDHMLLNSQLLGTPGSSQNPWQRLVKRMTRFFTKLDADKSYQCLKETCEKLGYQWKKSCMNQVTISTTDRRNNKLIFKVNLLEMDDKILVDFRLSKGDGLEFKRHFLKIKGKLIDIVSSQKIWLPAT
The settings on record: at 1 µM.

Experiment [4] concerns the target T2, Serine/threonine-protein kinase Chk1 (Homo sapiens). To be noted: at 10 µM.
Experiment [5] has as its target Serine/threonine-protein kinase Chk2 (Homo sapiens) (UniProt O96017). The settings on record: at 1 µM.
For experiment [6] the target is unchanged. To be noted: at 10 µM.
Experiment [7] concerns the target Casein kinase I isoform gamma-1 (Homo sapiens) (UniProt Q9HCP0). To be noted: at 1 µM.
For experiment [8] the target is unchanged. The settings on record: at 10 µM.
In experiment [9] the target is Casein kinase I isoform delta (Homo sapiens) (UniProt P48730). The settings on record: at 1 µM.
For experiment [10] the target is unchanged. To be noted: at 10 µM.

Chain of Casein kinase I isoform gamma-1 (Homo sapiens) (Q9HCP0 whole entry, looked up, canonical isoform): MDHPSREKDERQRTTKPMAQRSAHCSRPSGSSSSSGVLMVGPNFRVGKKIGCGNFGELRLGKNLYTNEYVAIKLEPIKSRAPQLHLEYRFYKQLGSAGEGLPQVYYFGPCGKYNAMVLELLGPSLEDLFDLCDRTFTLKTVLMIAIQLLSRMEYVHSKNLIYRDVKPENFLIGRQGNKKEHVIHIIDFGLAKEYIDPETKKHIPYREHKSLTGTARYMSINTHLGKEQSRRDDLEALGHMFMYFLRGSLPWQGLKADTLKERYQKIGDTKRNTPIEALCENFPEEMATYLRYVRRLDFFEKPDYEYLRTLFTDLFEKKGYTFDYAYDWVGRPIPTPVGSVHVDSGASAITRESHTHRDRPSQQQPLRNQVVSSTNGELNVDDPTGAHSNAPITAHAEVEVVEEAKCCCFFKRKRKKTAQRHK
Chain of Casein kinase I isoform delta (Homo sapiens) (P48730 whole entry, looked up, canonical isoform): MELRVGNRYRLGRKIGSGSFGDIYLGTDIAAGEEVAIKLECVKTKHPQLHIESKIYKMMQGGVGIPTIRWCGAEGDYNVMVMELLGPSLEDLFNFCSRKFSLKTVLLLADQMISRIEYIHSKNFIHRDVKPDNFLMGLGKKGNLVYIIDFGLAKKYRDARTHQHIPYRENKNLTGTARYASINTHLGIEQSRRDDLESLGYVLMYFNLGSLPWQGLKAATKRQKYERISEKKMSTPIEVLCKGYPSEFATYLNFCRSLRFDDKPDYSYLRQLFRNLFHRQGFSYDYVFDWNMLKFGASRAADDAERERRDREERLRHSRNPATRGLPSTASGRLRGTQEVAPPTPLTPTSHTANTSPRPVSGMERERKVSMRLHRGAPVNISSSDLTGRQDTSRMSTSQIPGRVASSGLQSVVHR
Chain of Serine/threonine-protein kinase Chk2 (Homo sapiens) (O96017 whole entry): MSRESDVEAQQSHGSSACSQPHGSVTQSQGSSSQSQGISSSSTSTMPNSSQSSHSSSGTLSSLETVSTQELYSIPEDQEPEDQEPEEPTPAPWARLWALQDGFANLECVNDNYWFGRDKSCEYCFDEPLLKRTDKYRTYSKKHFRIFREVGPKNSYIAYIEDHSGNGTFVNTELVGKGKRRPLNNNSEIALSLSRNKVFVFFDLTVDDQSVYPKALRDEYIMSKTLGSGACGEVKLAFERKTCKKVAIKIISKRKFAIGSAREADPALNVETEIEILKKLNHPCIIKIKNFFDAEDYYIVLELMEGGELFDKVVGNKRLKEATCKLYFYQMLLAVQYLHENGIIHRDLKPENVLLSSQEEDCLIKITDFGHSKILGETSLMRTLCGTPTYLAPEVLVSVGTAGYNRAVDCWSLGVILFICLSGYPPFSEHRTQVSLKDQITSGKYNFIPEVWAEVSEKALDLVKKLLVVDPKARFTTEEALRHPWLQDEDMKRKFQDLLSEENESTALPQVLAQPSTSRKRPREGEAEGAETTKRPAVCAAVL

With `O=C1Nc2ccc(Br)cc2/C1=C\c1cc2c([nH]1)CCCC2`, the residual activity came to 104% in [1]; 97% in [2]; 78% in [3]; 81% in [4]; 44% in experiment [5]; 42% in experiment [6].

For `Cc1cccc(-c2[nH]c(C(C)(C)C)nc2-c2ccc3c(c2)OCO3)n1`, the residual activity in experiment [2] was 98%; in [3] it was 88%; in experiment [4] it was 92%; in experiment [5], 91%; in experiment [6], 97%; in experiment [7], 101%. The residual activity in experiment [8] was 100%; in [9] it was 69%; in experiment [10], 33%.

For the compound `N#CC(C#N)=C(N)/C(C#N)=C/c1ccc(O)cc1`, the residual activity in experiment [2] is 86%; in experiment [3], 90%; in experiment [4], 96%; in [5], 88%; in experiment [6] it was 85%; in [7], 83%. For the same compound, the residual activity in experiment [8] is 99%; in experiment [9], 82%; in [10], 54%.

Turning to `CCC(=O)Nc1ccc2ncnc(Nc3cccc(Br)c3)c2c1`, the residual activity in [1] worked out at 102%; in experiment [2], 86%; in [3], 85%; in experiment [4], 87%; in [5] it was 95%; in experiment [6], 87%. In addition, the residual activity in experiment [7] was found to be 87%; in experiment [8] it was 95%; in [9] it was 97%; in [10], 100%.

Consider `Cc1nc2cc3nc(-c4cccs4)cnc3cc2n1C`, for which the residual activity in experiment [1] worked out at 109%; in [2], 102%; in experiment [3], 101%; in experiment [4], 108%; in experiment [5] it was 86%; in experiment [6], 101%. The residual activity in experiment [8] turned out to be 89%; in [9], 95%; in experiment [10] it was 67%.

As to `CCN(CC)C(=O)c1ccc(Nc2nc(OCC3CCCCC3)c3nc[nH]c3n2)cc1`, the residual activity in experiment [1] worked out at 46%; in experiment [2], 8%; in experiment [3], 57%; in experiment [4], 10%; in experiment [5], 55%; in experiment [6], 12%. Further, the residual activity in experiment [7] stood at 42%; in experiment [8], 7%; in experiment [9] it was 71%; in experiment [10], 34%.

Turning to `COc1cccc(-c2cc(=O)c3ccccc3o2)c1N`, the residual activity in [1] was 104%; in experiment [2], 108%; in [3], 104%; in experiment [4], 90%; in experiment [5], 85%; in experiment [6], 72%. In addition, the residual activity in experiment [7] stood at 95%; in experiment [8] it was 88%; in experiment [9], 102%; in experiment [10], 87%.

On to `O=C1NC(=O)/C(=C/c2ccc3c(c2)OC(F)(F)O3)S1`, for which the residual activity in experiment [1] was 94%; in experiment [2], 77%; in experiment [3] it was 94%; in [4], 88%; in experiment [5] it was 93%; in experiment [6] it was 85%. The residual activity amounted to 95% in [7], 94% in experiment [8], 80% in experiment [9] and 65% in experiment [10].

As for `CC(=O)c1ccc(N2CCOCC2)cc1O`, the residual activity stood at 85% in experiment [1]; 74% in [2]; 96% in experiment [3]; 93% in experiment [4]; 94% in [5]; 91% in [6]. For the same compound, the residual activity in [7] worked out at 97%; in experiment [8], 97%; in experiment [9], 89%; in experiment [10], 94%.

On to `Oc1ccc(Nc2nc(-c3ccc(Cl)cc3)cs2)cc1`, for which the residual activity is 104% in [1]; 99% in experiment [2]; 99% in experiment [3]; 104% in [4]; 64% in experiment [5]; 40% in experiment [6]. In addition, the residual activity in experiment [7] came to 113%; in experiment [8], 98%; in experiment [9] it was 79%; in [10], 72%.

As for `O=C1NC(=O)/C(=C\c2ccc3nccnc3c2)S1`, the residual activity in [1] stood at 60%; in experiment [2], 14%; in [3] it was 85%; in experiment [4] it was 91%; in experiment [5], 78%; in experiment [6], 33%. Moreover, the residual activity in experiment [7] came out at 92%; in experiment [8] it was 44%; in [9], 88%; in experiment [10] it was 46%.

Take `CO[C@H]1C[C@@H]2CC[C@@H](C)[C@@](O)(O2)C(=O)C(=O)N2CCCC[C@H]2C(=O)O[C@H]([C@H](C)C[C@@H]2CC[C@@H](O)[C@H](OC)C2)CC(=O)[C@H](C)/C=C(\C)[C@@H](O)[C@@H](OC)C(=O)[C@H](C)C[C@H](C)/C=C/C=C/C=C/1C`: the residual activity in experiment [1] was found to be 120%; in experiment [2] it was 98%; in [3] it was 77%; in [5], 98%; in experiment [6], 85%; in experiment [7] it was 87%. Besides, the results for the residual activity in experiment [8], in experiment [9] and in experiment [10] were 101%, 84% and 109%, respectively.

Turning to `Oc1c2ccccc2c2c3c(cccc13)N=N2`, the residual activity in experiment [1] came out at 96%; in [2] it was 55%; in experiment [3] it was 72%; in [4], 32%; in experiment [5], 29%; in experiment [6] it was 2%. Moreover, the residual activity in experiment [7] is 99%; in [8], 48%; in experiment [9] it was 5%; in experiment [10], 1%.

As to `CNc1cc2c(Nc3cccc(Br)c3)ncnc2cn1`, the residual activity in experiment [1] came out at 86%; in [2], 86%; in experiment [3], 88%; in experiment [4] it was 77%; in experiment [5] it was 97%; in [6], 56%. Besides, the residual activity in experiment [7] amounted to 101%; in experiment [8], 69%; in [9], 111%; in experiment [10], 90%.

As to `CCN(CC)CCCCN1c2ccccc2Oc2ccc(Cl)cc21`, the residual activity in [1] worked out at 108%; in experiment [2], 108%; in [3], 99%; in [4] it was 103%; in [5], 94%; in experiment [6] it was 103%. Moreover, the residual activity stood at 102% in [7], 103% in experiment [8], 95% in experiment [9] and 96% in [10].

Take `NC(=O)c1ccc2[nH]c(-c3ccc(Oc4ccc(Cl)cc4)cc3)nc2c1`: the residual activity in experiment [1] is 81%; in [2], 78%; in experiment [3] it was 91%; in experiment [4], 97%; in experiment [7] it was 78%; in experiment [8], 57%. Also, the residual activity in experiment [9] and in experiment [10] was 83% in each case.

As to `Cc1cncc2cccc(S(=O)(=O)N3CCCN(C(=O)CN)C[C@H]3C)c12`, the residual activity in experiment [1] worked out at 92%; in experiment [2], 71%; in experiment [3], 88%; in experiment [4] it was 93%; in experiment [5] it was 80%; in experiment [6] it was 83%. Further, in experiment [9], the residual activity was 83%.

Regarding `COc1ccc(OC)c2c(=S)c3ccccc3[nH]c12`, the residual activity in [1] turned out to be 95%; in experiment [2], 83%; in experiment [3], 108%; in experiment [4] it was 88%; in experiment [5], 106%; in experiment [6] it was 68%. The residual activity was determined as 99% in experiment [7], 77% in experiment [8], 101% in experiment [9] and 74% in experiment [10].

By residual activity is commonly meant the signal under treatment as a percentage of the control signal.
